About 1,500 (0.45%) of roughly 330,000 compounds were called active. This excerpt belongs to a sample that is enriched for actives. Values without a mark were called inactive. No stated cut-off is given here; in the data, active means inhibition above about 45% (passing the limit was not always enough); inconclusive means no clear call, values can overlap the other calls.

In the assay the target is Ubiquitin-conjugating enzyme E2 N (Homo sapiens) (UniProt P61088). In words: blockers of UBC13 ubiquitin chain synthesis – biochemical, TR-FRET, uHTS, primary screen (AID 485273). Conditions: UBC13 polyubiquitin chain formation, at 20 µM, hits give high values.
Sequence of Ubiquitin-conjugating enzyme E2 N (Homo sapiens) (P61088 whole entry, looked up): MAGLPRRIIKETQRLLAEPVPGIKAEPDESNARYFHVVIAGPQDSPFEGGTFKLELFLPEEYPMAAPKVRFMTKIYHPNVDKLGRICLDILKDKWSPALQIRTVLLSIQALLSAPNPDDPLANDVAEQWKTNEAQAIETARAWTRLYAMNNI
Take `CCCS(=O)(=O)Nc1c(C(=O)O)[nH]c2ccccc12`: the inhibition – broadly, the drop in the measured response relative to a control, in per cent – was 8.6%. The figure for `CCCCCN(C(=O)CCC(=O)OCC(=O)NCc1ccc(OC)cc1)c1c(N)n(CCCC)c(=O)[nH]c1=O` is 2.5%; for `O=S(=O)(c1ccc(NC(=S)NN=C(C2CC2)C2CC2)cc1)N1CCOCC1` it is 45.9% (active); for `O=C(c1ccc[nH]c1=S)N1CCN(S(=O)(=O)c2ccc(Br)cc2Cl)CC1` it is 1.2%. The figure for `O=C(NNC(=O)c1ccc(Cl)nc1)c1ccc(Br)cc1` is 6.7%; for `C#CCOCCOCCOCCNc1nc(N2CCN(C(=O)[C@H](CO)n3cc([C@@H](N)C(C)C)nn3)CC2)nc(N2CCN(C(=O)[C@H](CCC(=O)O)n3cc([C@@H](N)[C@H](C)CC)nn3)CC2)n1` it is 8.2%; for `COCCCNC(=O)CC1C[C@H](C(=O)N2CCCCC2)[C@@]2(CCc3ccccc3)c3[nH]c4ccccc4c3CCN2C1=O` (stereo partly specified) it is 14%. Regarding `Cn1cc(S(=O)(=O)Nc2ccc(Cl)cc2Cl)c(=O)n(C)c1=O`, the inhibition was -9.5%. The figure for `COc1ccccc1C(=O)N1C(CC(=O)Nc2ccccc2C)C(=O)NC2CCCCC21` (stereo unspecified) is -2.3%. In the case of `COc1ccc(S(=O)(=O)N2CCC(C(=O)OCC(=O)c3ccccc3)CC2)cc1[N+](=O)[O-]`, the inhibition was -5.5%. Regarding `Cn1cc(Cl)c(C(=O)NNC(=S)Nc2cccc(Cl)c2)n1`, the inhibition was -10.5%. For `CCCCCCCCCCOC(=O)Cn1c(COc2ccc(C)cc2)[n+](C)c2ccccc21`, the inhibition was 44.2%. On to `CC(C)(c1ccccc1)c1ccc(OCCN)cc1`, for which the inhibition is 16.7%.

On to `CN(c1ccccn1)c1ncnc2[nH]ncc12`, for which the inhibition was 5.9%. Take `C#CCOCCOCCOCCNc1nc(N2CCN(C(=O)CCCCCCCCCCNC(=O)[C@H](CCCCN)n3cc(C)nn3)CC2)nc(N2CCN(C(=O)CCCCCCCCCCNC(=O)[C@H](CO)n3cc(CCCSC)nn3)CC2)n1`: the inhibition was 121% (active). For the molecule `COc1ccc(CNC(=O)C2CCN(S(=O)(=O)c3ccc(SC)cc3)CC2)cc1`, the inhibition is 6.2%. `O=C(NCC(=O)N(Cc1cccs1)C(C(=O)NC1CCCCC1)c1ccco1)c1cccs1` (stereo unspecified): the inhibition is -5.1%. Under `CCN(CC(=O)NCc1cccs1)C(=O)c1ccc(OC)c(S(=O)(=O)N2CCOCC2)c1` stands -0.3%. The figure for `CCC1(CC)Cc2ccccc2-c2nc(CCl)[nH]c(=O)c21` is 9%. Consider `CC(C)NC(=O)C(=O)NCCCOC(C)C`, for which the inhibition was -2.8%.

Consider `COC(=O)c1ccc(CNC(=O)c2ccc3oc(C(C)C)nc3c2)cc1`, for which the inhibition was -8.3%. With `c1ccc2c(CCN3CCNC[C@H]3Cc3cccc4ccccc34)cccc2c1`, the inhibition is 46.1% (active). Regarding `Cc1ccccc1C(=O)O`, the inhibition is -9%. With `Cc1c(C(=O)N2CCCC2)c(S(=O)(=O)NCC(C)c2ccccc2)c(C)n1C` (stereo unspecified), the inhibition was -2.8%.

As for `COc1ccc(C(CNC(=O)c2ccc(S(=O)(=O)Nc3ccccc3F)cc2)N(C)C)cc1` (stereo unspecified), the inhibition is 94.8% (active).

Turning to `CCCCn1c(N)c(N(CCOC)C(=O)c2cccc(OCc3ccccc3)c2)c(=O)[nH]c1=O`, the inhibition is 0.1%.
